Results reported in PMC7862700, “An all-to-all approach to the identification of sequence-specific readers for epigenetic DNA modifications on cytosine”.

Legend:
Assay in all cases: DAPPL (digital affinity profiling via proximity ligation, sequencing); 10 mM Tris-HCl pH 7.5, 50 mM NaCl, 1 mM DTT, 4% glycerol, room temperature, 30 min; GST-TFs on glutathione beads, 16-mer random dsDNA library, 0.1% formaldehyde crosslink after washing; high values mean tight binding
FLI1 = target: T1, FLI1 (Homo sapiens, UniProt Q01543 1-452); settings: protein: recombinant; tags: N-terminal GST; dsDNA, one strand shown
T1 sequence: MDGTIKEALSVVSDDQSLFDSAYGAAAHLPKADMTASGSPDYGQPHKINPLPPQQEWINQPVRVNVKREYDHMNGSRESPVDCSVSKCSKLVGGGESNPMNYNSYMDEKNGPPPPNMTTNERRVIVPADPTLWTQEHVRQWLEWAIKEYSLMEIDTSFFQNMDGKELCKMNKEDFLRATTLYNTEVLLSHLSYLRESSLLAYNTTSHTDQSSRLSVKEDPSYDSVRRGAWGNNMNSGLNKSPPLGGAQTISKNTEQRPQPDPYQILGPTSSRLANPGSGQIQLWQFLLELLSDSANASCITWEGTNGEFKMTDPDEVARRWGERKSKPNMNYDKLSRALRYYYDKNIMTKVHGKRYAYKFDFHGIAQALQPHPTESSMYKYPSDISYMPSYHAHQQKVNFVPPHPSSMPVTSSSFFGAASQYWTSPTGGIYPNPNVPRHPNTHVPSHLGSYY
Procedure, shortened: (§1)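 The binding signal reported is, for every hexamer, its read frequency for a factor over its read frequency for the tag-only sample. Reads came from pools of yeast-expressed, GST-fused human transcription factors on glutathione beads, barcoded with DNA and mixed with that sample, which were incubated with 200 nmole of a random double-stranded 16-mer DNA library in Tris/NaCl/DTT/glycerol buffer at room temperature for 30 min. After washing, the pools were crosslinked with 0.1% formaldehyde, proximity-ligated with BsaI/T4 ligase for 1 h at 37 °C, PCR-amplified and sequenced on an Illumina NextSeq500.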

ELK1 = target: T2, ELK1 (Homo sapiens, UniProt P19419 1-428); settings: protein: recombinant; tags: N-terminal GST; dsDNA, one strand shown
T2 sequence: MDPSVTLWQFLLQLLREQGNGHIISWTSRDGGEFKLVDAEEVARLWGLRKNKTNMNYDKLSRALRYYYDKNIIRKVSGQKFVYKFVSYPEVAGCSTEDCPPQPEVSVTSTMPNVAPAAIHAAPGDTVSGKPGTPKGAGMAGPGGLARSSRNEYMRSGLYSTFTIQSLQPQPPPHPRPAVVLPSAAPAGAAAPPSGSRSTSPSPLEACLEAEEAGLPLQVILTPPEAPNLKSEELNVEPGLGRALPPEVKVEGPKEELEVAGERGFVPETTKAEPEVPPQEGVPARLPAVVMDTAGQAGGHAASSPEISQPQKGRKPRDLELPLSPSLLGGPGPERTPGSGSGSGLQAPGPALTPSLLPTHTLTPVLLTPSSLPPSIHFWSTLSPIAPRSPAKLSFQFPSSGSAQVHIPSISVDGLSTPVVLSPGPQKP
Procedure, shortened: as §1

GABPA = target: T3, GABPA (Homo sapiens, UniProt Q06546 1-454); settings: protein: recombinant; tags: N-terminal GST; dsDNA, one strand shown
T3 sequence: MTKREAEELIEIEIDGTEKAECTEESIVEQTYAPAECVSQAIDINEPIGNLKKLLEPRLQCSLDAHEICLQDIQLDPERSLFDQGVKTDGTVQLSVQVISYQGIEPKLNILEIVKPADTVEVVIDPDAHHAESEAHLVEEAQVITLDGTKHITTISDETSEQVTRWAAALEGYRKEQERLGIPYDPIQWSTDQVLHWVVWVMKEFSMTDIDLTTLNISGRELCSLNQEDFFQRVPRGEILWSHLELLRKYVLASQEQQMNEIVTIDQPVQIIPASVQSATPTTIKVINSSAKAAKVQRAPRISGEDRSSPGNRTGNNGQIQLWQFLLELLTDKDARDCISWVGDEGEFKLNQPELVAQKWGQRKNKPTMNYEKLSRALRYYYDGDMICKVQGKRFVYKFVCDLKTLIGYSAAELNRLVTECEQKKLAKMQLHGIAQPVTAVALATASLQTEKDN
Procedure, shortened: as §1

ERG = target: T4, ERG (Homo sapiens, UniProt P11308 1-479); settings: protein: recombinant; tags: N-terminal GST; dsDNA, one strand shown
T4 sequence: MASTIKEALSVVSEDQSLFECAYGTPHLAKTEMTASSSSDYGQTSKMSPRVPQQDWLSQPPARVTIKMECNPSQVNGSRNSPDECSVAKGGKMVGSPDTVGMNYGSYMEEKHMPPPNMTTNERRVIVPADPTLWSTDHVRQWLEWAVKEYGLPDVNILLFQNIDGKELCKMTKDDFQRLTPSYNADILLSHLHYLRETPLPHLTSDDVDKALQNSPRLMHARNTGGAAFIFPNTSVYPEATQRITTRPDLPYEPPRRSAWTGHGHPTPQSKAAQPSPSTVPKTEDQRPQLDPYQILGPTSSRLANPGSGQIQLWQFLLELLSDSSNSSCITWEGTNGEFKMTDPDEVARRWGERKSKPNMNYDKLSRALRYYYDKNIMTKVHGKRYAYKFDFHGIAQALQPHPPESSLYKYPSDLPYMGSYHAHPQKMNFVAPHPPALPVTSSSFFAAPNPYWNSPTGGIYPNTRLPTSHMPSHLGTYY
Procedure, shortened: as §1

ELF1 = ELF1 (Homo sapiens, UniProt P32519 1-619); settings: protein: recombinant; tags: N-terminal GST; dsDNA, one strand shown
Procedure, shortened: as §1

EHF = target: T5, EHF (Homo sapiens, UniProt Q9NZC4 1-300); settings: protein: recombinant; tags: N-terminal GST; dsDNA, one strand shown
T5 sequence: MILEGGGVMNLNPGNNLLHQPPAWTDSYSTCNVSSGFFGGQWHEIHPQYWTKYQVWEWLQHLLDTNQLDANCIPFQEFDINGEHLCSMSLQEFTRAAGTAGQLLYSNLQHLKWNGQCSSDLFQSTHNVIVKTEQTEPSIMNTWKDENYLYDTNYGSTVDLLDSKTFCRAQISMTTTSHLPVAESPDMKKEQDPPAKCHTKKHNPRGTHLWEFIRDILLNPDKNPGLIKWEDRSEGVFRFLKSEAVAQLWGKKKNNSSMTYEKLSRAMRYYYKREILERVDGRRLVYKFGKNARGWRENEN
Procedure, shortened: as §1

SPI1 = SPI1 (Homo sapiens, UniProt P17947 1-270); settings: protein: recombinant; tags: N-terminal GST; dsDNA, one strand shown
Procedure, shortened: as §1

SPIB = SPIB (Homo sapiens, UniProt Q01892 1-262); settings: protein: recombinant; tags: N-terminal GST; dsDNA, one strand shown
Procedure, shortened: as §1

ELK3 = target: T6, ELK3 (Homo sapiens, UniProt P41970 1-407); settings: protein: recombinant; tags: N-terminal GST; dsDNA, one strand shown
T6 sequence: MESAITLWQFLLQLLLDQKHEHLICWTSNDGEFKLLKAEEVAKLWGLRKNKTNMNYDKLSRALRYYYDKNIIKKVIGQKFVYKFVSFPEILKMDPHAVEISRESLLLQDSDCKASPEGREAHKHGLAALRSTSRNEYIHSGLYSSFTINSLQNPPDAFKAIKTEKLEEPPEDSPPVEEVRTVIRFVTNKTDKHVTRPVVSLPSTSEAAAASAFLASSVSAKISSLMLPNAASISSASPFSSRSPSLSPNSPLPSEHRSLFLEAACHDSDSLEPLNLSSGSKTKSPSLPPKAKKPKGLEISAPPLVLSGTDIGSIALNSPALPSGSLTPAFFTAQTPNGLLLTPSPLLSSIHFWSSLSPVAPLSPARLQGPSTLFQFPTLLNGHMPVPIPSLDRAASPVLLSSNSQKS
Procedure, shortened: as §1

FEV = target: T7, FEV (Homo sapiens, UniProt Q99581 1-238); settings: protein: recombinant; tags: N-terminal GST; dsDNA, one strand shown
T7 sequence: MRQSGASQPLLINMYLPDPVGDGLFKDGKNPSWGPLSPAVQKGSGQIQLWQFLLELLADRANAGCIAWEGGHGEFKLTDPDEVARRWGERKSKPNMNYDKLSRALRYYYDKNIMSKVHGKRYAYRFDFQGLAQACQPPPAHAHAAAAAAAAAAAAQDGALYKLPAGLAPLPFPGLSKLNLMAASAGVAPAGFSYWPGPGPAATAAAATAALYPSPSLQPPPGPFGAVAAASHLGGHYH
Procedure, shortened: as §1

ETV5 = ETV5 (Homo sapiens, UniProt P41161 1-510); settings: protein: recombinant; tags: N-terminal GST; dsDNA, one strand shown
Procedure, shortened: as §1

HSF1 = HSF1 (Homo sapiens, UniProt Q00613 1-529); settings: protein: recombinant; tags: N-terminal GST; chain copies: 3; dsDNA, one strand shown
Procedure, shortened: as §1

SPIC = target: T8, SPIC (Homo sapiens, UniProt Q8N5J4 1-248); settings: protein: recombinant; tags: N-terminal GST; dsDNA, one strand shown
T8 sequence: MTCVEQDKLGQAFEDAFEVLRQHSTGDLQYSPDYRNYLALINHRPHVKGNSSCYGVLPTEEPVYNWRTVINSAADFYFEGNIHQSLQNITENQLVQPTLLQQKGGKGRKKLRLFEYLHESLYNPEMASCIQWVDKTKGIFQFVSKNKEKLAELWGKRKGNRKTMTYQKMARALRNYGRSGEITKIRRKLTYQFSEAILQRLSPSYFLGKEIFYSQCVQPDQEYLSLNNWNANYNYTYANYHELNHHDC
Procedure, shortened: as §1

ELF4 = ELF4 (Homo sapiens, UniProt Q99607 1-663); settings: protein: recombinant; tags: N-terminal GST; dsDNA, one strand shown
Procedure, shortened: as §1

ELK4 = target: T9, ELK4 (Homo sapiens, UniProt P28324-2 1-405); settings: protein: recombinant; tags: N-terminal GST; dsDNA, one strand shown
T9 sequence: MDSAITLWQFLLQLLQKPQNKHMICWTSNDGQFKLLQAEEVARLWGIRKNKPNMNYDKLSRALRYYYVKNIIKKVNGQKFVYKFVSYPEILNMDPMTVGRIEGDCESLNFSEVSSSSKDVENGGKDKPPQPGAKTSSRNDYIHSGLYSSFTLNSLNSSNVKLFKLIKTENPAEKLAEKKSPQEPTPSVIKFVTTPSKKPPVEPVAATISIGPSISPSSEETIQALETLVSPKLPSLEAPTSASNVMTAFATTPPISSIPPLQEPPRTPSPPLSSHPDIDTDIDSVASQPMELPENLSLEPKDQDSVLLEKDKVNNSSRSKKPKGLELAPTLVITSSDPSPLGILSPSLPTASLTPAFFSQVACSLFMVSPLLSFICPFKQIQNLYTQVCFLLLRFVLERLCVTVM
Procedure, shortened: as §1

ETV2 = target: T10, ETV2 (Homo sapiens, UniProt O00321 1-342); settings: protein: recombinant; tags: N-terminal GST; dsDNA, one strand shown
T10 sequence: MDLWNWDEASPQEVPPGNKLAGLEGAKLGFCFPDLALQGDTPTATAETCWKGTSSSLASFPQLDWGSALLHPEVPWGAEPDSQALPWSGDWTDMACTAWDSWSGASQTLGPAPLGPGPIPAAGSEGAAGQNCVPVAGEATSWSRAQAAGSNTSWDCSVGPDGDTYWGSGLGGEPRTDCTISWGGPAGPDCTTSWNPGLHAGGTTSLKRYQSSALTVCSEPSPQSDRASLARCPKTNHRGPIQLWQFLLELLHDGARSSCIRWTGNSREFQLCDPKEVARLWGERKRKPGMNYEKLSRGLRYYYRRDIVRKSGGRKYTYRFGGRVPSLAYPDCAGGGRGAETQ
Procedure, shortened: as §1

ELF3 = target: T11, ELF3 (Homo sapiens, UniProt P78545 1-371); settings: protein: recombinant; tags: N-terminal GST; dsDNA, one strand shown
T11 sequence: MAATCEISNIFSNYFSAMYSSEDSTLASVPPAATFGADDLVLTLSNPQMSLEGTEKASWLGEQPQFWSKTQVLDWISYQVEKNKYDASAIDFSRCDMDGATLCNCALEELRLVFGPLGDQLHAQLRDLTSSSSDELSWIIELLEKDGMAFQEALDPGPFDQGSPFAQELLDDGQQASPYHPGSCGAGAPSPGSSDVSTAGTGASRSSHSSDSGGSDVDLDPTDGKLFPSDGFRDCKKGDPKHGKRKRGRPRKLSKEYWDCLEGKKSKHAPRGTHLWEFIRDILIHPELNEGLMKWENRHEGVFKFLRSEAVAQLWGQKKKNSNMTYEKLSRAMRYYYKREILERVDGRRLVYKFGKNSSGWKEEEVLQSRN
Procedure, shortened: as §1

ETV1 = ETV1 (Homo sapiens, UniProt P50549 1-477); settings: protein: recombinant; tags: N-terminal GST; dsDNA, one strand shown
Procedure, shortened: as §1

Chain of ELF1 (P32519 whole entry): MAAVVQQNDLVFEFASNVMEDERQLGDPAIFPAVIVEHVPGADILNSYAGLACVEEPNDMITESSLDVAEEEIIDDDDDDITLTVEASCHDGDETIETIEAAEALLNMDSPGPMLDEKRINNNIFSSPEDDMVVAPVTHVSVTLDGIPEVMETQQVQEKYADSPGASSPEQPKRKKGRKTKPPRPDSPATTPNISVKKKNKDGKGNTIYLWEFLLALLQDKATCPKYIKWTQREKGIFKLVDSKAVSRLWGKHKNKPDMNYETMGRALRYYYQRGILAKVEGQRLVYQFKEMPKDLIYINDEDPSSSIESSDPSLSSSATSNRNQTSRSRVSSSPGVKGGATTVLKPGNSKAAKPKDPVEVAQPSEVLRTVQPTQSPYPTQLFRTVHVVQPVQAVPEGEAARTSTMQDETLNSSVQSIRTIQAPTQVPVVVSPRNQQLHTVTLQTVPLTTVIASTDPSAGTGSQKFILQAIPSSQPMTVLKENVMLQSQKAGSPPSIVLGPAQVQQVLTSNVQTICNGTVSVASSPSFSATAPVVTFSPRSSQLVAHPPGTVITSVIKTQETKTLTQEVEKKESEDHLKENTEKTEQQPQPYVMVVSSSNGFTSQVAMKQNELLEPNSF
Chain of SPIB (Q01892 whole entry): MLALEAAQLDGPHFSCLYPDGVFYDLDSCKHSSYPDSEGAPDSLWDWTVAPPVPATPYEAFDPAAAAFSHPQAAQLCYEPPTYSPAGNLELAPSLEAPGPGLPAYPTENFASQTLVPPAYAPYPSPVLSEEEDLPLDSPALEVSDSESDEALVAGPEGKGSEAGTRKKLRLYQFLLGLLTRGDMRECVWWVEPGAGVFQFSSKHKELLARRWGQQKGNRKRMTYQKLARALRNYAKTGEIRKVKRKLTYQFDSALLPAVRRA
Chain of HSF1 (Q00613 whole entry): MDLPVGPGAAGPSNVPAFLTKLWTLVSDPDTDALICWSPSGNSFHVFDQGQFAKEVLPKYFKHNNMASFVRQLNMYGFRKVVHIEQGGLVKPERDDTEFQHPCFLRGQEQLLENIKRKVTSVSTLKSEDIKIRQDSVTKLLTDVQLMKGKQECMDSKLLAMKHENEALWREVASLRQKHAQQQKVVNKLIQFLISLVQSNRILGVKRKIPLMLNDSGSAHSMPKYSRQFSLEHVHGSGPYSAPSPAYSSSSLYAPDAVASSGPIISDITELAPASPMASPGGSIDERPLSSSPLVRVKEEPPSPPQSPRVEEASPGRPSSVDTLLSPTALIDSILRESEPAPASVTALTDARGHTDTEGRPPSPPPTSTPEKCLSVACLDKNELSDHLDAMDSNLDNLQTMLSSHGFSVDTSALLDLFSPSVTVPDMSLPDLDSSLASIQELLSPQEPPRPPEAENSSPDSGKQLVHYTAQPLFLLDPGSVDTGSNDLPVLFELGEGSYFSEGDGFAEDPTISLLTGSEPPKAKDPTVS
Chain of ELF4 (Q99607 whole entry): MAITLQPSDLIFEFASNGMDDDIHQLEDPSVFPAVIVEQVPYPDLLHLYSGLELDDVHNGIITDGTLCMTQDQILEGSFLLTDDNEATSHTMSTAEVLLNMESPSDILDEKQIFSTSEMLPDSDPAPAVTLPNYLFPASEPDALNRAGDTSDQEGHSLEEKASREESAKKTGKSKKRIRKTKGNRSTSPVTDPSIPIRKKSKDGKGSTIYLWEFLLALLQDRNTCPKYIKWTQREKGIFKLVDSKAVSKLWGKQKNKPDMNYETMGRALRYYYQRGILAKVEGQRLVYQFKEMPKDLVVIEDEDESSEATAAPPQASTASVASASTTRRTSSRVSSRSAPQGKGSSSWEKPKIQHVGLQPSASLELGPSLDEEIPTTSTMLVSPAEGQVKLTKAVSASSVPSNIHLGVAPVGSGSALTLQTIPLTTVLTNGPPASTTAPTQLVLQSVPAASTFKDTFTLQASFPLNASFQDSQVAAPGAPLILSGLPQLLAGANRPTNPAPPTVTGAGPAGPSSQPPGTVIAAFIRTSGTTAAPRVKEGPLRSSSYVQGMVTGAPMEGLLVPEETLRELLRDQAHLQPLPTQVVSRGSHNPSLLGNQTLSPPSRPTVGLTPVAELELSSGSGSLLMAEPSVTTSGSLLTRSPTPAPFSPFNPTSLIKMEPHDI
Chain of ETV1 (P50549 whole entry): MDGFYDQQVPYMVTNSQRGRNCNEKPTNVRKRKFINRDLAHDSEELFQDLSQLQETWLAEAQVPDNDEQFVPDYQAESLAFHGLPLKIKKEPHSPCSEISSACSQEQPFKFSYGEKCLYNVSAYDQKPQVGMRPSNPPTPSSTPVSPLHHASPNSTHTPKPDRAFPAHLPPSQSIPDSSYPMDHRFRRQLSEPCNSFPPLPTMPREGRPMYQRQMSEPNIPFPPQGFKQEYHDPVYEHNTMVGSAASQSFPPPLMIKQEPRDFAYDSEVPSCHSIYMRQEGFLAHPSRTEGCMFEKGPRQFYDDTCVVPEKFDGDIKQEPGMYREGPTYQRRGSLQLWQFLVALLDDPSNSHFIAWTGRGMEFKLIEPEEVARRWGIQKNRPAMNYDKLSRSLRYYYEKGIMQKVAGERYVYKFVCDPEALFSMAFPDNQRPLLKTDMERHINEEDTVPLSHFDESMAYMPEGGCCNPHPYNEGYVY
Chain of ETV5 (P41161 whole entry): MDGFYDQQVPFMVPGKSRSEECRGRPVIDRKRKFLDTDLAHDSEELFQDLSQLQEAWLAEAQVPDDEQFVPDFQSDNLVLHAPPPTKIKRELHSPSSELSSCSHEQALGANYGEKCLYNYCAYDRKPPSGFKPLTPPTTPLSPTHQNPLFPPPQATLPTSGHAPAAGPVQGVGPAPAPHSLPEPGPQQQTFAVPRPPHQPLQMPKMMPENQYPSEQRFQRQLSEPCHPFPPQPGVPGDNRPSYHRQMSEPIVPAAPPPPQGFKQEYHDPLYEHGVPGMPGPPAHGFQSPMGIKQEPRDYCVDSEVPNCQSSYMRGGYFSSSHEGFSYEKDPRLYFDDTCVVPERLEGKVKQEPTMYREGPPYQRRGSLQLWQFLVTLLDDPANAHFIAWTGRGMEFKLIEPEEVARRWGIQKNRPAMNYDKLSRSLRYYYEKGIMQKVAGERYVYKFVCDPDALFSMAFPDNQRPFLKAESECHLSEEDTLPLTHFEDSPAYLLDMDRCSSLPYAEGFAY

Sequence: TCTGAC
- binding signal (FLI1): 1.26 fold enrichment (6-mer frequency, TF over GST control)
- binding signal (ELK1): 1.19 fold enrichment (6-mer frequency, TF over GST control)
- binding signal (GABPA): 1.24 fold enrichment (6-mer frequency, TF over GST control)
- binding signal (ERG): 1.16 fold enrichment (6-mer frequency, TF over GST control)
- binding signal (ELF1): 1.28 fold enrichment (6-mer frequency, TF over GST control)
- binding signal (EHF): 1.3 fold enrichment (6-mer frequency, TF over GST control)
- binding signal (SPI1): 1.09 fold enrichment (6-mer frequency, TF over GST control)
- binding signal (SPIB): 1.25 fold enrichment (6-mer frequency, TF over GST control)
- binding signal (ELK3): 1.24 fold enrichment (6-mer frequency, TF over GST control)
- binding signal (FEV): 1.15 fold enrichment (6-mer frequency, TF over GST control)
- binding signal (ETV5): 1.15 fold enrichment (6-mer frequency, TF over GST control)
- binding signal (HSF1): 1.07 fold enrichment (6-mer frequency, TF over GST control)
- binding signal (SPIC): 1.04 fold enrichment (6-mer frequency, TF over GST control)
- binding signal (ELF4): 1.35 fold enrichment (6-mer frequency, TF over GST control)
- binding signal (ELK4): 1.25 fold enrichment (6-mer frequency, TF over GST control)
- binding signal (ETV2): 1.16 fold enrichment (6-mer frequency, TF over GST control)
- binding signal (ELF3): 1.18 fold enrichment (6-mer frequency, TF over GST control)
- binding signal (ETV1): 1.3 fold enrichment (6-mer frequency, TF over GST control)
